The campaign covered roughly 5,500 compounds. About 2,000 (36%) were called active. Another 18% or so got no clear call; they are omitted. Rule as the data show it: active = normalized growth mostly below about 0.91 (no sharp cut-off); inconclusive = no clear call, values can overlap the other calls; inactive = mostly above about 0.92. The list shows a part of the results.
Test: chemical genetic growth profiling, strain panel (AID 1159580);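 also: tested at 20 µM; growth read once vehicle control cultures reached saturation at 30 °C; 1 = growth at the plate median or of vehicle wells; lower values mean less growth of the strain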
Conditions: growth OD
[1] = S. cerevisiae deletion strains, locus YAL013W, strain DEP1, stronger effect = lower value
[2] = S. cerevisiae deletion strains, locus YBR229C, strain ROT2, stronger effect = lower value
[3] = S. cerevisiae deletion strains, locus YDL101C, strain DUN1, stronger effect = lower value
[4] = S. cerevisiae deletion strains, locus YDR150W, strain NUM1, stronger effect = lower value
[5] = S. cerevisiae deletion strains, locus YEL061C, strain CIN8, stronger effect = lower value
[6] = S. cerevisiae deletion strains, locus YGR078C, strain PAC10, stronger effect = lower value
[7] = S. cerevisiae deletion strains, locus YGR229C, strain SMI1, stronger effect = lower value
[8] = S. cerevisiae deletion strains, locus YHR030C, strain SLT2, stronger effect = lower value
[9] = S. cerevisiae deletion strains, locus YHR087W, strain rtc3, stronger effect = lower value
[10] = S. cerevisiae deletion strains, locus YJL187C, strain SWE1, stronger effect = lower value
[11] = S. cerevisiae deletion strains, locus YJR043C, strain POL32, stronger effect = lower value
[12] = S. cerevisiae deletion strains, locus YJR075W, strain HOC1, stronger effect = lower value
[13] = S. cerevisiae deletion strains, locus YKL190W, strain CNB1, stronger effect = lower value
[14] = S. cerevisiae deletion strains, locus YLR039C, strain RIC1, stronger effect = lower value
[15] = S. cerevisiae deletion strains, locus YLR058C, strain SHM2 (second series), stronger effect = lower value
[16] = S. cerevisiae deletion strains, locus YLR085C, strain ARP6, stronger effect = lower value
[17] = S. cerevisiae deletion strains, locus YLR262C, strain YPT6, stronger effect = lower value
[18] = S. cerevisiae deletion strains, locus YML094W, strain GIM5, stronger effect = lower value
[19] = S. cerevisiae deletion strains, locus YMR219W, strain ESC1, stronger effect = lower value
[20] = S. cerevisiae deletion strains, locus YMR263W, strain SAP30, stronger effect = lower value
[21] = S. cerevisiae deletion strains, locus YNL153C, strain GIM3, stronger effect = lower value
[22] = S. cerevisiae deletion strains, locus YNL298W, strain CLA4 (second series), stronger effect = lower value
[23] = S. cerevisiae deletion strains, locus YNL322C, strain KRE1, stronger effect = lower value
[24] = S. cerevisiae deletion strains, locus YNR030W, strain Alg12, stronger effect = lower value
[25] = S. cerevisiae deletion strains, locus YPL055C, strain LGE1, stronger effect = lower value
[26] = S. cerevisiae deletion strains, locus YPL241C, strain CIN2, stronger effect = lower value
[27] = S. cerevisiae deletion strains, locus YPR135W, strain CTF4, stronger effect = lower value
[28] = S. cerevisiae strains, strain wild type, stronger effect = lower value

Measured: normalized growth

O=C(Nc1ccccc1)N1CCN(C(c2ccccc2)c2ccccc2)CC1
inactive: [1] 0.988 | [2] 0.992 | [3] 0.994 | S. cerevisiae deletion strains, locus YDL134C, strain PPH21, stronger effect = lower value 1.01 | [4] 1 | [5] 0.997 | [6] 1 | [7] 1 | [8] 0.963 | [9] 0.993 | [10] 1.01 | [11] 0.978 | [12] 1.02 | [13] 0.989 | [14] 0.992 | [15] 0.991 | [16] 1.06 | [17] 0.985 | [18] 1.04 | [19] 1.01 | [20] 0.989 | [21] 0.994 | [22] 0.966 | [23] 1 | [24] 0.986 | [25] 1.08 | [26] 1.03 | [27] 0.902 | [28] 0.973

O=C(Nc1cc2ccccc2s1)N1CCN(Cc2c(F)cccc2Cl)CC1
inactive: S. cerevisiae deletion strains, locus YAR019C, strain CDC15, stronger effect = lower value 0.994 | S. cerevisiae deletion strains, locus YBL105C, strain PKC1, stronger effect = lower value 0.974 | S. cerevisiae deletion strains, locus YBR135W, strain CKS1, stronger effect = lower value 0.986 | S. cerevisiae deletion strains, locus YBR136W, strain MEC1, stronger effect = lower value 0.973 | S. cerevisiae deletion strains, locus YBR160W, strain CDC28, stronger effect = lower value 0.972 | S. cerevisiae deletion strains, locus YDL017W, strain CDC7, stronger effect = lower value 0.983 | S. cerevisiae deletion strains, locus YDL028C, strain MPS1, stronger effect = lower value 0.988 | [3] 0.982 | S. cerevisiae deletion strains, locus YDL108W, strain KIN28, stronger effect = lower value 0.989 | S. cerevisiae deletion strains, locus YDL132W, strain cdc53, stronger effect = lower value 0.983 | S. cerevisiae deletion strains, locus YDL214C, strain PRR2, stronger effect = lower value 0.938 | S. cerevisiae deletion strains, locus YDR052C, strain DBF4, stronger effect = lower value 0.986 | S. cerevisiae deletion strains, locus YDR054C, strain cdc34, stronger effect = lower value 0.968 | S. cerevisiae deletion strains, locus YDR226W, strain ADK1, stronger effect = lower value 0.979 | S. cerevisiae deletion strains, locus YDR477W, strain SNF1, stronger effect = lower value 0.943 | S. cerevisiae deletion strains, locus YER123W, strain YCK3, stronger effect = lower value 0.946 | S. cerevisiae deletion strains, locus YER133W, strain GLC7, stronger effect = lower value 0.95 | S. cerevisiae deletion strains, locus YFL009W, strain cdc4, stronger effect = lower value 0.981 | S. cerevisiae deletion strains, locus YFL029C, strain CAK1, stronger effect = lower value 0.984 | S. cerevisiae deletion strains, locus YFR003C, strain YPI1, stronger effect = lower value 0.983 | S. cerevisiae deletion strains, locus YFR019W, strain FAB1, stronger effect = lower value 0.958 | S. cerevisiae deletion strains, locus YFR028C, strain CDC14, stronger effect = lower value 0.988 | S. cerevisiae deletion strains, locus YGR040W, strain KSS1, stronger effect = lower value 0.925 | S. cerevisiae deletion strains, locus YGR052W, strain FMP48, stronger effect = lower value 0.986 | S. cerevisiae deletion strains, locus YGR092W, strain DBF2, stronger effect = lower value 0.972 | [8] 0.938 | S. cerevisiae deletion strains, locus YHR079C, strain IRE1, stronger effect = lower value 0.934 | S. cerevisiae deletion strains, locus YHR082C, strain KSP1, stronger effect = lower value 0.982 | S. cerevisiae deletion strains, locus YHR205W, strain SCH9, stronger effect = lower value 0.972 | S. cerevisiae deletion strains, locus YIL147C, strain SLN1, stronger effect = lower value 0.982 | S. cerevisiae deletion strains, locus YJL095W, strain BCK1, stronger effect = lower value 0.927 | S. cerevisiae deletion strains, locus YJL128C, strain PBS2, stronger effect = lower value 0.965 | S. cerevisiae deletion strains, locus YJL157C, strain FAR1, stronger effect = lower value 0.913 | S. cerevisiae deletion strains, locus YJR016C, strain ILV3, stronger effect = lower value 0.997 | S. cerevisiae deletion strains, locus YJR066W, strain TOR1 (second series), stronger effect = lower value 0.904 | S. cerevisiae deletion strains, locus YJR066W, strain TOR1, stronger effect = lower value 0.979 | S. cerevisiae deletion strains, locus YKL048C, strain ELM1, stronger effect = lower value 0.983 | S. cerevisiae deletion strains, locus YKL067W, strain YNK1, stronger effect = lower value 0.946 | S. cerevisiae deletion strains, locus YKL101W, strain HSL1, stronger effect = lower value 0.918 | S. cerevisiae deletion strains, locus YKL193C, strain SDS22, stronger effect = lower value 0.986 | S. cerevisiae deletion strains, locus YKL203C, strain TOR2, stronger effect = lower value 0.975 | S. cerevisiae deletion strains, locus YLR133W, strain CKI1, stronger effect = lower value 0.928 | S. cerevisiae deletion strains, locus YLR403W, strain SFP1, stronger effect = lower value 0.906 | S. cerevisiae deletion strains, locus YML070W, strain DAK1, stronger effect = lower value 0.915 | S. cerevisiae deletion strains, locus YMR001C, strain CDC5, stronger effect = lower value 0.984 | S. cerevisiae deletion strains, locus YMR205C, strain PFK2 (second series), stronger effect = lower value 0.95 | S. cerevisiae deletion strains, locus YMR277W, strain FCP1, stronger effect = lower value 0.983 | S. cerevisiae deletion strains, locus YNL006W, strain LST8, stronger effect = lower value 0.989 | S. cerevisiae deletion strains, locus YNL020C, strain ARK1, stronger effect = lower value 0.928 | S. cerevisiae deletion strains, locus YNL161W, strain CBK1, stronger effect = lower value 0.988 | S. cerevisiae deletion strains, locus YNL183C, strain NPR1, stronger effect = lower value 0.944 | S. cerevisiae deletion strains, locus YNL207W, strain RIO2, stronger effect = lower value 0.976 | S. cerevisiae deletion strains, locus YNL222W, strain SSU72, stronger effect = lower value 0.988 | S. cerevisiae deletion strains, locus YNL307C, strain MCK1 (second series), stronger effect = lower value 0.961 | S. cerevisiae deletion strains, locus YOL078W, strain AVO1, stronger effect = lower value 0.982 | S. cerevisiae deletion strains, locus YOL136C, strain PFK27, stronger effect = lower value 0.911 | S. cerevisiae deletion strains, locus YOR061W, strain CKA2, stronger effect = lower value 0.952 | S. cerevisiae deletion strains, locus YOR119C, strain RIO1, stronger effect = lower value 0.993 | S. cerevisiae deletion strains, locus YOR231W, strain MKK1, stronger effect = lower value 0.877 | S. cerevisiae deletion strains, locus YOR329C, strain SCD5, stronger effect = lower value 0.972 | S. cerevisiae deletion strains, locus YPL031C, strain PHO85, stronger effect = lower value 0.942 | S. cerevisiae deletion strains, locus YPL153C, strain RAD53, stronger effect = lower value 0.917 | S. cerevisiae deletion strains, locus YPL204W, strain HRR25, stronger effect = lower value 0.915 | S. cerevisiae deletion strains, locus YPL209C, strain IPL1, stronger effect = lower value 0.976 | S. cerevisiae deletion strains, locus YPL256C, strain CLN2, stronger effect = lower value 0.888 | S. cerevisiae deletion strains, locus YPR025C, strain CCL1, stronger effect = lower value 0.986 | S. cerevisiae deletion strains, locus YPR106W, strain ISR1, stronger effect = lower value 0.962 | S. cerevisiae deletion strains, locus YPR111W, strain DBF20, stronger effect = lower value 0.962 | S. cerevisiae deletion strains, strain NNK1, stronger effect = lower value 0.972 | S. cerevisiae deletion strains, strain TSCII, stronger effect = lower value 0.986
active: S. cerevisiae deletion strains, locus YLR113W, strain HOG1, stronger effect = lower value 0.853

O=C1C(c2ccc(Br)cc2)=C(O)c2ccccc21
inactive: [1] 0.981 | [3] 0.953 | [4] 0.958 | [5] 0.99 | [7] 0.952 | [8] 0.849 | [11] 0.978 | [13] 0.983 | [14] 0.974 | [16] 0.982 | [17] 0.957 | [18] 0.983 | [20] 1.02 | [21] 0.966 | [22] 0.994 | [24] 0.989 | S. cerevisiae deletion strains, locus YOL006C, strain TOP1, stronger effect = lower value 1.01 | [25] 0.928 | [26] 1.03 | [27] 0.942 | [28] 0.979
active: [2] 0.912 | [6] 0.915 | [9] 0.868 | [10] 0.913 | [12] 0.851 | [15] 0.893 | [19] 0.896 | [23] 0.938
